In PubChem BioAssay AID1259400 (National Center for Advancing Translational Sciences (NCATS), 2018):
In all, about 350,000 compounds went through this assay and about 2,100 (0.6%) were called active. Another 1% or so got no clear call; they are omitted. The entries come from a sample that favours actives as a whole. Values without a mark were called inactive.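 Rule for the calls: active = activity change of -60% or lower, but not beyond a set lower limit; inconclusive = change between -60% and -40%, or beyond the set limit; inactive = change above -40%.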
% is set by controls: 0 for no effect and ±100 for the full control effect.

The molecules below were run against Relaxin receptor 1 (Homo sapiens) (UniProt Q9HBX9) (assay: qHTS Assay for Antagonists of the Relaxin Receptor RXFP1). Settings: HEK293-RXFP1, relaxin-stimulated cAMP HTRF, 30 min; at 57.5 µM; stronger effect = lower value.
Sequence of Relaxin receptor 1 (Homo sapiens) (Q9HBX9 whole entry, looked up): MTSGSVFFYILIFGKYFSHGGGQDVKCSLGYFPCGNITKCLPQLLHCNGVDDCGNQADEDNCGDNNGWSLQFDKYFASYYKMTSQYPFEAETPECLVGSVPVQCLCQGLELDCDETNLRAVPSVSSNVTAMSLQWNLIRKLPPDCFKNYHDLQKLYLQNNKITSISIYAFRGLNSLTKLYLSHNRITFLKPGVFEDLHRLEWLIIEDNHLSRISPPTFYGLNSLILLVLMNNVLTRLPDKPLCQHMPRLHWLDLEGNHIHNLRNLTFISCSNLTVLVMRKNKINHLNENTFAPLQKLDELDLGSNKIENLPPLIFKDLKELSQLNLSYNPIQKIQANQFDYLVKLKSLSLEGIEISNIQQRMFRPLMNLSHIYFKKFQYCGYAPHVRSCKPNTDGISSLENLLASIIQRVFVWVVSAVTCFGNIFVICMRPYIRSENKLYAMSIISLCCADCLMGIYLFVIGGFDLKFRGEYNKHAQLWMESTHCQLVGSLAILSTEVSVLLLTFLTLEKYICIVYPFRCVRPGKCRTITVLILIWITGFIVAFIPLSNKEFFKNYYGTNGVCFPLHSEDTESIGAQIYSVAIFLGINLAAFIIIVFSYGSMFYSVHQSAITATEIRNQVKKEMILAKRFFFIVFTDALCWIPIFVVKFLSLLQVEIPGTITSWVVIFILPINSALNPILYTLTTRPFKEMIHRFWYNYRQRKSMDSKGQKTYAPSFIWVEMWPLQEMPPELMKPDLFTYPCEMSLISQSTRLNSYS
`CCOc1ccccc1NC(=O)c1ccc2c(c1)CCN2S(=O)(=O)c1ccc(C)cc1` gave an activity change, negative = inhibition of 1.03%. For `CCCCOc1ccc(Cn2c(=O)oc3ccc(C)cc32)cc1OC`, the activity change, negative = inhibition was -39.4%. `CC(C)c1ccc(Nc2nnc(SCC(=O)c3nnc(-c4ccccc4)o3)s2)cc1` was tested, and the activity change, negative = inhibition was -83.3% (active). `O=C(CCC(=O)N1CC2CCCN2c2ccccc21)NCc1ccccc1Cl` (configuration not stated) was tested, and the activity change, negative = inhibition was -15%. With `O=C(O)c1ccc(N/N=C/c2cn(-c3ccccc3)nc2-c2cccs2)cc1` the activity change, negative = inhibition was -105% (active). For `CCC1(CC)Cc2ccccc2-c2nc(CCl)[nH]c(=O)c21`, the activity change, negative = inhibition was -80.4% (active). Molecule `CCN(CC)CCN(C(=O)c1ccc2c(c1)CCCC2)c1nc2c(OC)cccc2s1` has an activity change, negative = inhibition of -18.9%. `O=C(CSc1nc(=O)[nH]c2c1CCCC2)Nc1cc(C(F)(F)F)ccc1Cl` was tested, and the activity change, negative = inhibition was 6.44%. Work on `COc1cc(C(=O)NCc2ccc3c(c2)cc(C)n3C)cc(OC)c1OC` yielded an activity change, negative = inhibition of 12%. For `CC1(C)CC(N2CCN(C(c3ccccc3)c3ccccc3)CC2)=CC(=[N+]2CCCCC2)C1`, the activity change, negative = inhibition was -86.5% (active). `O=C(CCl)Nc1cccc(CP(=O)(c2ccccc2)c2ccccc2)c1` gave an activity change, negative = inhibition of -12.2%. In the case of `CN(C)c1cccc(C(=O)Nc2nc3ccc(S(=O)(=O)NC(C)(C)C)cc3s2)c1`, the activity change, negative = inhibition is reported as 1.26%. In the case of `Cc1cccc(-n2ncc(C(=O)N3CCC(C)CC3)c2C2CCN(C(=O)OC(C)(C)C)CC2)c1`, the activity change, negative = inhibition is reported as 1.6%. With `Cc1nnc(N/N=C/C2CC=CCC2)[nH]c1=O` (configuration not stated) the activity change, negative = inhibition was -71.6% (active). With `CCOC(=O)c1ccc(NC(=O)c2nc(SCc3ccc(F)cc3)ncc2Cl)cc1` the activity change, negative = inhibition was 3.57%. Molecule `CC(C)c1ccc(C2CC(=O)N3CN(C4CCCCC4)CSC3=C2C#N)cc1` (configuration not stated) has an activity change, negative = inhibition of -4.73%. With `O=C(N/N=C\C1CC=CCC1)c1ccc(Br)o1` (configuration not stated) the activity change, negative = inhibition was 0.253%. With `CCc1cccc(C)c1Nc1c(-c2ccc(N(C)C)cc2)nc2ncccn12` the activity change, negative = inhibition was -15.1%. `COc1ccc(NC(=O)CSc2nccn2C2CCCC2)cc1OC` was tested, and the activity change, negative = inhibition was 6.9%. Molecule `COc1ccc(CCNC(=O)c2c3c(nc4ccccc24)C(=O)N(C2CCCCC2)C3)cc1OC` has an activity change, negative = inhibition of -34%. `Cc1nnc(Nc2ccccc2F)s1` showed an activity change, negative = inhibition of 3.61%. `COCCCNC(=O)c1c(NC(=O)c2cc(=O)c3cc(C)c(C)cc3o2)sc2c1CCCC2` gave an activity change, negative = inhibition of -4.73%. `CCN(CC)c1cc(NC2CCCCC2)c2c3c(onc13)-c1ccccc1C2=O` showed an activity change, negative = inhibition of -18.9%. `CN1CCN(CCCNC(=O)c2ccc(/C=C3\Oc4ccccc4N(Cc4ccc(Cl)cc4)C3=O)cc2)CC1` was tested, and the activity change, negative = inhibition was 6.65%. Molecule `Cc1ccc(-c2nc3ccccn3c2Nc2c(C)cccc2C)o1` has an activity change, negative = inhibition of -10.4%. With `Cc1nn(C)cc1/C=N/NC(=O)c1sc2ccccc2c1Cl` the activity change, negative = inhibition was -67.1% (active). Molecule `COc1ccc(CNC(=O)CSCc2nc(-c3ccccc3F)oc2C)cc1` has an activity change, negative = inhibition of -25.8%.
